The campaign covered roughly 410,000 compounds. About 5,000 (1.2%) were called active. Not shown: some 13% with an inconclusive outcome. Calls follow the shape of the dose curve; as a rule, active = well fitted inhibition curve with a large enough effect; inconclusive = small, poorly fitted or top-dose-only effect; inactive = no such curve, though single readings can be large or run the other way. What follows is part of a selection rich in actives, with near analogues and random picks from the rest. A call without a number means that no potency is given here.
assay: qHTS for Inhibitors of TGF-b; conditions: HepG2 CAGA-GFP TGF-b/SMAD3 reporter, GFP fluorescence, 18 h, TGF-beta stimulated, 500 pg/mL final; series mostly up to 46.1 µM; also: nearly all actives have a fitted effect of over 65% in size
How it was run: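 TGF-beta reporter screen: HEPG2 CAGA-GFP, 1% FBS, 500 pg/mL TGF-beta final, 18 h; per-cell GFP summed per well; curves fitted and categorized by class.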
Potency is read from the fitted curve at half-maximal effect.

Compound | Potency
CCNS(=O)(=O)c1ccc(NC(=O)CSc2nc(-c3ccco3)cc(C(F)(F)F)n2)cc1 | inactive
CCOC(=O)c1c(S(=O)(=O)N2CCC(C(=O)NCc3ccccc3OC)CC2)c(C)n(C)c1C | inactive
COc1ccc2nc(N3CCN(C(=O)c4ccc([N+](=O)[O-])o4)CC3)sc2c1 | 10 µM (active)
COc1ccc(C(=O)Nc2nonc2-c2ccc(OC)c(OC)c2)cc1Cl | inactive
COc1ccccc1NC(=O)c1cc(Cl)nnc1Cl | inactive
Cc1cccc(CS(=O)(=O)c2ncc(Cl)c(C(=O)Nc3ccc(F)cc3)n2)c1 | 6.31 µM (active)
COc1ccc(CCNC(=O)CN(c2ccccc2)S(C)(=O)=O)cc1OC | inactive
O=C(Nc1cc(C(F)(F)F)ccc1Cl)c1nc2ccccc2nc1N1CCCCC1 | inactive
CCN(c1ncnc2c1cnn2-c1ccc(C)cc1)C1CCCCC1 | inactive
Cc1ccc(C(=O)N/C(=C\c2cccs2)C(=O)NCCc2ccccn2)cc1C | inactive
COc1ccc(CNc2nc(-c3ccc(Cl)cc3)nn2S(=O)(=O)c2ccc(C)cc2)cc1 | inactive
O=S(=O)(Nc1cccc2cccnc12)c1cccc2cccnc12 | 1.78 µM (active)
O=C1C[C@@H](c2ccc3ccccc3c2)N1S(=O)(=O)c1ccccc1[N+](=O)[O-] | inactive
CC(C)(C)c1ccc(C(=O)C[n+]2cccc3cc(Cl)ccc32)cc1 | inactive
Cc1ccc(S(=O)(=O)c2nc(-c3cccs3)oc2NCc2cccnc2)cc1 | inactive
COc1ccccc1NC(=S)NC(=O)C(C)C | inactive
Cc1ccc(NC(=O)CSc2cccc3cccnc23)c(C)c1 | 14.1 µM (active)
Cc1cccnc1C(NC(=O)C1CCN(Cc2ccc(Cl)c(Cl)c2)CC1)c1ccc(Cl)cc1 (stereo not given) | 11.2 µM (active)
Cc1cccc(N(C)C(=O)CS(=O)(=O)c2cccc3nsnc23)c1 | inactive
Cc1cc(=O)n(CC(=O)Nc2cccc([N+](=O)[O-])c2)c(-n2nc(C)cc2C)n1 | inactive
CCOc1ccc(N(CC)C(=O)c2noc3c2COc2ccc(C)cc2-3)cc1 | inactive
Cn1nnc2c(N3CCN(c4ccccc4)CC3)ncnc21 | inactive
CCCN(CC1COc2ccccc2O1)C(=S)Nc1ccc(C)cc1 (stereo not given) | inactive
O=C(NCCN1CCOCC1)c1ccc2c(c1)N(Cc1cccc(Cl)c1)C(=O)c1ccccc1S2(=O)=O | inactive
COc1ccc(CNC(=O)CCc2c(C)nn(-c3ccc(N4CCCC4)nn3)c2C)cc1 | inactive

Compound | Potency
CCc1nn(CC(=O)Nc2cc(C)cc(C)c2)c(=O)c2cc3sccc3n12 | inactive
COc1cc2nc(NCC(C)c3ccccc3)n3nc(-c4ccccc4)nc3c2cc1OC (stereo not given) | inactive
O=C(c1snnc1-c1ccccc1)N1CCOCC1 | inactive
CCOc1ccc(CNC(=O)CCc2c(C)nn(-c3ccc(N4CCCCC4)nn3)c2C)cc1 | inactive
CCc1ccccc1N1CC(c2nc3ccccc3n2CCCCOc2ccccc2)CC1=O (stereo not given) | inactive
O=C(Cn1nc(Cc2cccnc2)c2ccccc2c1=O)NCC1CCCO1 (stereo not given) | inactive
COc1cccc2sc(N(CCCN(C)C)C(=O)CCS(=O)(=O)c3ccccc3)nc12 | 1.12 µM (active)
c1ccc(C2CNCc3c2ccc2ccccc32)cc1 (stereo not given) | 12.6 µM (active)
C[C@H]1CN(c2ccc(Br)cc2)C(=O)[C@@H]1CC(=O)Nc1ccc(Br)cc1 | inactive
O=C(CCc1nc(CN2CCN(S(=O)(=O)c3ccc(F)cc3)CC2)no1)N1CCCCC1 | inactive
COc1cc(C2c3c(oc4ccccc4c3=O)C(=O)N2c2nc(C)c(C)s2)ccc1O (stereo not given) | inactive
CCOc1cc(C2C(C(=O)c3ccco3)=C(O)C(=O)N2Cc2ccccc2)ccc1O (stereo not given) | inactive
COC(=O)c1c(NC(=O)c2cc(=O)c3c(C)cc(C)cc3o2)sc2c1CCCC2 | inactive
CNC(=O)C[C@H]1C(=O)N(c2ccc(OC)cc2)C[C@@H]1Cc1ccccc1 | inactive
Cc1cc(C)cc(-n2c(SCC(=O)NCC3CCCO3)nc3c([nH]c4ccccc43)c2=O)c1 (stereo not given) | inactive
Cc1cccc(NC(=O)c2ccc([N+](=O)[O-])o2)c1 | 11.2 µM (active)
O=S(=O)(c1ccc(C2CCCCC2)cc1)N1CCN(c2ccc(Cl)c(Cl)c2)CC1 | inactive
CCOc1ccc(NC(=O)CN(Cc2ccccc2)S(=O)(=O)c2ccc(Cl)cc2)cc1 | inactive
COc1ccccc1-c1ccnc2[nH]n(-c3ccccc3)c(=O)c12 | inactive
COc1ccc(NC(=O)Cn2c(=O)n(CCC(C)C)c(=O)c3cccnc32)cc1Cl | inactive
C#CCOc1ccc(C2CC(=O)Nc3c2c(C)nn3-c2nc(C)cc(C)n2)cc1 (stereo not given) | inactive
CCCCc1nn2c(=O)cc(COC(=O)c3cccc(NC(=O)COc4ccccc4)c3)nc2s1 | inactive
COc1cccc(N2CC(NC(=O)/C=C\c3ccccc3)CC2=O)c1 (stereo not given) | inactive
Cc1cc(C)cc(NC(=O)CSc2nc(=O)n(CCN3CCOCC3)c3c2CCC3)c1 | inactive
COc1ccc(-c2cnc(SCCNC(=O)c3ccc4c(c3)OCO4)[nH]2)cc1 | inactive

Compound | Potency
COc1ccc(-c2nc(CN3CCC(C(=O)NCc4ccccc4)CC3)c(C)o2)cc1OC | inactive
O=C(NC1=CC(=O)c2ccccc2C1=O)c1ccccc1 | 10 µM (active)
O=C(Nc1cccc(NC(=O)c2ccccc2[N+](=O)[O-])c1)c1ccccc1Cl | inactive
COc1ccccc1CNC(=O)C(=O)NCC(c1cccs1)S(=O)(=O)c1cccs1 (stereo not given) | inactive
O=C(NCc1cn2ccsc2n1)Nc1cccc(Cl)c1 | inactive
Cc1ccccc1-c1n[nH]c(=S)n1/N=C/c1ccc(-c2ccccc2Br)o1 | inactive
COc1ccc(N(Cc2ccc(N(C)C)cc2)C(=O)c2ccc(S(C)(=O)=O)cc2)cc1 | inactive
O=C(c1cnn2c1NC(=C1CC1)C=C2C(F)F)N1CCc2ccccc2C1 | inactive
Cc1ccc(C=O)c([B-](F)(F)F)c1 | inactive
Cc1cc(C)cc(OC(C)C(=O)Nc2nc3c(s2)CCCC3)c1 (stereo not given) | inactive
O=C(NCCc1ccccc1)C(=O)NCC(c1ccco1)S(=O)(=O)c1ccccc1 (stereo not given) | inactive
COc1ccc(C(=O)c2c3ccc([N+](=O)[O-])cc3[n+]([O-])n2CCCN)cc1 | 8.91 µM (active)
Cc1ccc2nc(-c3ccccc3)c(CC3CCCCC3)n2c1 | inactive
Nc1c(Cl)cc(-c2csc(N3CCCC3c3nc4cc(Cl)c(Cl)cc4n3CCOCCO)n2)cc1Cl (stereo not given) | inactive
CCOC(=O)c1ccccc1NC(=O)c1sc2nc(-c3ccc(F)cc3)cn2c1C | inactive
CC(=O)c1cccc(-c2cnc3c(NC=O)cc(-c4ccc(N(C)C)cc4)cn23)c1 | 4.47 µM (active)
Cc1ccccc1CCNC(=O)C1CCN(c2nc3ccccc3nc2C(F)(F)F)CC1 | inactive
COc1ccc(N2CCN(c3nc(-c4ccccc4F)nc4ccccc34)CC2)cc1 | inactive
CCOc1ccc(C2C(C(=O)Nc3ccc(Cl)cc3)=C(C)Nc3nc(C(F)(F)F)nn32)cc1 (stereo not given) | inactive
O=C(Cn1nc(Cc2cccnc2)c2ccccc2c1=O)NCC1COc2ccccc2O1 (stereo not given) | inactive
O=C1CSC2(C(=O)N(Cc3ccccc3)c3ccccc32)N1c1cccc(F)c1 (stereo not given) | inactive
COC(=O)c1nc(NC(=O)c2ccc(C(C)(C)C)cc2)n[nH]1 | inactive
CC(CNC(=O)c1nnc(Cc2cccc(F)c2)o1)c1ccccc1 (stereo not given) | inactive
CCOC(=O)c1ccc(NC(=O)Cn2c(=O)n(-c3ccc(C)cc3)c(=O)c3c2cnn3C)cc1 | inactive
COc1ccc(-c2onc(C)c2C)cc1S(=O)(=O)NCc1cccs1 | inactive

Compound | Potency
COc1ccc(Br)cc1C1CC(=O)Nc2c1c(C)nn2-c1nc(C)cc(C)n1 (stereo not given) | inactive
Cc1cccc([C@@H]2[C@@H]3C(=O)N(Cc4ccccc4)C(=O)[C@@H]3[C@]3(C)C(=O)N(c4ccc(Br)cc4)C(=O)N23)c1 | inactive
Cc1ccc(C=O)cc1Cl | inactive
Cc1csc(NCC(=O)c2c[nH]c3ccccc23)n1 | inactive
CCN1CCN(c2nc(Nc3cccc(F)c3)nc(N)c2[N+](=O)[O-])CC1 | inactive
COc1ccc(-c2nc3c4ccccc4n(CC(=O)Nc4ccc(C(C)=O)cc4)c(=O)n3n2)cc1 | inactive
COc1ccc(OC)c(C2C3=C(N=c4s/c(=C\c5cccc(O)c5)c(=O)n42)c2ccccc2CC3)c1 (stereo not given) | 15.8 µM (active)
COc1cccc(CNC(=O)c2cc(=O)[nH]c3ccc(S(=O)(=O)N4CCCCC4)cc23)c1 | inactive
CCn1c2ccccc2c2cc(NC(=O)COc3ccc(C)cc3C)ccc21 | inactive
COCCN(CCOC)S(=O)(=O)c1ccc(C(=O)Nc2nc3c(s2)CCc2ccccc2-3)cc1 | inactive
CCCCN1C(=O)c2[nH]nc(-c3ccccc3O)c2C1c1cccc(OCc2ccccc2)c1 (stereo not given) | 15.8 µM (active)
Cc1noc(C)c1COc1ccc(C(=O)NCCOc2ccccc2)cc1 | inactive
Cc1ccc(-c2cn3c(n2)sc2cc(C(=O)NCc4cccs4)ccc23)c(C)c1 | inactive
Oc1cccc2cc(-c3ccncc3)cnc12 | 3.55 µM (active)
CC(C)(CCl)C(=O)Nc1ccc(Sc2ccc(F)cc2)cc1 | inactive
CC1CCN(c2nc3ccc(C(=O)N4CCN(c5ccccc5)CC4)cc3s2)CC1 | inactive
CCOc1ccc(S(=O)(=O)c2cn(Cc3ccccc3)c3ccc(OCC)cc3c2=O)cc1 | inactive
Cc1ccc(C)c(NC(CC(=O)c2ccccc2)C(=O)OCC(=O)c2cccs2)c1 (stereo not given) | inactive
CN(C)c1ccc(/C=C/C=C/c2ccnc3ccccc23)cc1 | inactive
CC(=O)Nc1c(C)nn(-c2ccccc2)c1N1CCC(C(=O)Nc2cc(Cl)ccc2C)CC1 | inactive
COc1ccc(/C=C/c2nnc(NC(=O)C(C)C)s2)cc1 | inactive
Cc1ccc2nc(COc3ccccc3NC(=O)Nc3ccc(F)c(Cl)c3)cc(=O)n2c1 | inactive
COc1ccc(NS(=O)(=O)c2cc(NC(=O)/C=C/c3cc(OC)c(OC)c(OC)c3)ccc2N2CCCCC2)cc1 | inactive
CC(=O)Nc1cnc(-c2ccc(O)cc2C)cn1 | inactive
Cc1oc2c(F)c(F)c(F)c(F)c2c1S(=O)(=O)Nc1cccc(C(F)(F)F)c1 | 7.08 µM (active)

— PubChem BioAssay AID588855 (National Center for Advancing Translational Sciences (NCATS), 2011)
